A number with no mark means an inactive call.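 Rule for the calls: active = MAPPIT score above the 99th percentile of random reference set scores in the same batch; inactive = at or below it.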

Experiment in all cases: MAPPIT interaction score (arbitrary units); higher = stronger binary interaction signal, active = hit call of the paper
The subject of one experiment is CG15545. The conditions noted are these: MAPPIT configuration: N-N; pair source set: Curagen_low_conf.
Another experiment concerns CG17377. The conditions noted are these: MAPPIT configuration: N-C; pair source set: screen_4.
The test system of another experiment is CG32817. Conditions: MAPPIT configuration: N-N; pair source set: screen_2.
The next experiment relates to Mst87F. Conditions: MAPPIT configuration: N-N; pair source set: screen_2.
The test system of a further experiment is CG31406. Conditions: pair source set: RRS.
A further experiment relates to Hakai. Conditions: MAPPIT configuration: N-N; pair source set: DPIM.
The next experiment deals with Lkb1. The conditions noted are these: MAPPIT configuration: N-N; pair source set: DPIM.
The subject of another experiment is RnrS. The conditions noted are these: MAPPIT configuration: N-N; pair source set: DPIM.
In a further experiment the test system is bai. Conditions: MAPPIT configuration: N-N; pair source set: DPIM.
For another experiment, the system named is mRpS24. The conditions noted are these: MAPPIT configuration: N-N; pair source set: DPIM.
In a further experiment the test system is scf. The conditions noted are these: MAPPIT configuration: N-N; pair source set: DPIM.
In the next experiment the test system is CG5111. Conditions: MAPPIT configuration: N-C; pair source set: screen_3.
A further experiment has as its system CG14985. Conditions: MAPPIT configuration: N-N; pair source set: screen_2.
The next experiment deals with CG3517. Conditions: MAPPIT configuration: N-N; pair source set: screen_1.
The test system of a further experiment is CG1607. The conditions noted are these: MAPPIT configuration: N-N; pair source set: DPIM.
A further experiment deals with CG12567. Conditions: MAPPIT configuration: N-N; pair source set: Finley_Y2H.
The next experiment has as its system mRpL47. The conditions noted are these: MAPPIT configuration: N-N; pair source set: Finley_Y2H.
The next experiment has as its system CG1640. The conditions noted are these: MAPPIT configuration: N-C; pair source set: screen_4.
The next experiment relates to Pex5. The conditions noted are these: MAPPIT configuration: N-N; pair source set: Curagen_low_conf.
In a further experiment the test system is Arpc3A. Conditions: pair source set: Lit-BM-16.
In the next experiment the test system is CG2120. The conditions noted are these: MAPPIT configuration: N-C; pair source set: screen_3.
The test system of another experiment is Odj. Conditions: MAPPIT configuration: N-N; pair source set: screen_2.
A further experiment relates to caup. The conditions noted are these: MAPPIT configuration: N-C; pair source set: screen_3.
In the next experiment the test system is CG4619. The conditions noted are these: MAPPIT configuration: N-N; pair source set: DPIM.
In a further experiment the test system is CG3703. Conditions: MAPPIT configuration: N-N; pair source set: Finley_Y2H.
The next experiment deals with CG46385. Conditions: MAPPIT configuration: N-N; pair source set: screen_1.
In the next experiment the test system is CG7011. The conditions noted are these: MAPPIT configuration: N-N; pair source set: Lit-BS-16.
For the next experiment, the system named is CG14044. The conditions noted are these: MAPPIT configuration: N-N; pair source set: Finley_Y2H.
A further experiment concerns CG4116. Conditions: MAPPIT configuration: N-N; pair source set: Curagen_high_conf.
The test system of a further experiment is CG8997. The conditions noted are these: MAPPIT configuration: N-N; pair source set: Finley_Y2H.
A further experiment deals with C15. Conditions: MAPPIT configuration: N-N; pair source set: Lit-BS-16.
The test system of a further experiment is CG31740. The conditions noted are these: MAPPIT configuration: N-N; pair source set: screen_2.
For the next experiment, the system named is CG4250. Conditions: MAPPIT configuration: N-C; pair source set: screen_4.
For the next experiment, the system named is lms. Conditions: MAPPIT configuration: N-N; pair source set: screen_1.
The next experiment deals with CG8173. Conditions: MAPPIT configuration: N-N; pair source set: screen_1.
The next experiment deals with Vsx2. The conditions noted are these: MAPPIT configuration: N-N; pair source set: screen_2.
For the next experiment, the system named is CG44250. Conditions: MAPPIT configuration: N-N; pair source set: screen_2.
A further experiment deals with lwr. Conditions: MAPPIT configuration: N-N.
A further experiment relates to Atg1. Conditions: MAPPIT configuration: N-N; pair source set: Finley_Y2H.
The next experiment concerns D. Conditions: MAPPIT configuration: N-N; pair source set: Finley_Y2H.
Another experiment relates to CG9986. Conditions: MAPPIT configuration: N-N; pair source set: Lit-BS-16.
The next experiment concerns HP1e. Conditions: MAPPIT configuration: N-N; pair source set: Lit-BS-16.
For a further experiment, the system named is pan. Conditions: MAPPIT configuration: N-N; pair source set: Finley_Y2H.
The test system of another experiment is Prx2. Conditions: MAPPIT configuration: N-N; pair source set: Curagen_high_conf.
The test system of a further experiment is Gmppa. Conditions: MAPPIT configuration: N-N; pair source set: Curagen_high_conf.
The test system of another experiment is CkIIalpha. Conditions: MAPPIT configuration: N-N; pair source set: Lit-BM-16.
Another experiment concerns su(Hw). The conditions noted are these: MAPPIT configuration: N-N; pair source set: DPIM.
The test system of another experiment is Doa. Conditions: MAPPIT configuration: N-N; pair source set: Finley_Y2H.
In another experiment the test system is Smg6. The conditions noted are these: MAPPIT configuration: N-N; pair source set: Finley_Y2H.
A further experiment relates to Srp54. Conditions: MAPPIT configuration: N-N; pair source set: Finley_Y2H.
In the next experiment the test system is RfC3. The conditions noted are these: pair source set: Lit-BM-16.
In another experiment the test system is Eno. The conditions noted are these: MAPPIT configuration: N-N; pair source set: Lit-BM-16.
The subject of a further experiment is MESK2. The conditions noted are these: MAPPIT configuration: N-N; pair source set: Lit-BS-16.
The test system of the next experiment is Src64B. Conditions: MAPPIT configuration: N-N; pair source set: Lit-BS-16.
In the next experiment the test system is Sec24CD. Conditions: MAPPIT configuration: N-N; pair source set: Lit-BS-16.
The next experiment deals with PGAP5. The conditions noted are these: MAPPIT configuration: N-N; pair source set: Finley_Y2H.
The next experiment has as its system Mlf. The conditions noted are these: pair source set: Lit-BM-16.
The next experiment has as its system chn. Conditions: MAPPIT configuration: N-N; pair source set: Curagen_low_conf.
A further experiment has as its system CG9536. The conditions noted are these: MAPPIT configuration: N-N; pair source set: DPIM.
A further experiment has as its system Ktl. The conditions noted are these: MAPPIT configuration: N-N; pair source set: screen_2.
Another experiment relates to Tina-1. The conditions noted are these: MAPPIT configuration: N-N; pair source set: DPIM.
A further experiment concerns Nup50. Conditions: pair source set: Lit-BM-16.
The next experiment deals with Nost. The conditions noted are these: MAPPIT configuration: N-N; pair source set: Curagen_high_conf.
A further experiment relates to CG9775. Conditions: MAPPIT configuration: N-N; pair source set: DPIM.
The subject of another experiment is Nup93-1. Conditions: MAPPIT configuration: N-N; pair source set: Curagen_low_conf.
Another experiment relates to apt. The conditions noted are these: MAPPIT configuration: N-N; pair source set: Curagen_low_conf.
The test system of a further experiment is Reph. The conditions noted are these: MAPPIT configuration: N-C; pair source set: Lit-BM-16.
The test system of a further experiment is CG9132. Conditions: MAPPIT configuration: N-N; pair source set: Finley_Y2H.
For another experiment, the system named is PAN3. The conditions noted are these: MAPPIT configuration: N-N; pair source set: screen_1.
The test system of the next experiment is l(3)05822. The conditions noted are these: MAPPIT configuration: N-N; pair source set: screen_2.
The test system of another experiment is mad2. The conditions noted are these: MAPPIT configuration: N-N; pair source set: Finley_Y2H.
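Note: HEK293T cells with Epo stimulation, STAT-responsive firefly luciferase reporter, fold induction versus unstimulated cells divided by the larger fold induction of two negative controls lacking either bait or prey.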

Doa, sequence (chain, as listed by the source): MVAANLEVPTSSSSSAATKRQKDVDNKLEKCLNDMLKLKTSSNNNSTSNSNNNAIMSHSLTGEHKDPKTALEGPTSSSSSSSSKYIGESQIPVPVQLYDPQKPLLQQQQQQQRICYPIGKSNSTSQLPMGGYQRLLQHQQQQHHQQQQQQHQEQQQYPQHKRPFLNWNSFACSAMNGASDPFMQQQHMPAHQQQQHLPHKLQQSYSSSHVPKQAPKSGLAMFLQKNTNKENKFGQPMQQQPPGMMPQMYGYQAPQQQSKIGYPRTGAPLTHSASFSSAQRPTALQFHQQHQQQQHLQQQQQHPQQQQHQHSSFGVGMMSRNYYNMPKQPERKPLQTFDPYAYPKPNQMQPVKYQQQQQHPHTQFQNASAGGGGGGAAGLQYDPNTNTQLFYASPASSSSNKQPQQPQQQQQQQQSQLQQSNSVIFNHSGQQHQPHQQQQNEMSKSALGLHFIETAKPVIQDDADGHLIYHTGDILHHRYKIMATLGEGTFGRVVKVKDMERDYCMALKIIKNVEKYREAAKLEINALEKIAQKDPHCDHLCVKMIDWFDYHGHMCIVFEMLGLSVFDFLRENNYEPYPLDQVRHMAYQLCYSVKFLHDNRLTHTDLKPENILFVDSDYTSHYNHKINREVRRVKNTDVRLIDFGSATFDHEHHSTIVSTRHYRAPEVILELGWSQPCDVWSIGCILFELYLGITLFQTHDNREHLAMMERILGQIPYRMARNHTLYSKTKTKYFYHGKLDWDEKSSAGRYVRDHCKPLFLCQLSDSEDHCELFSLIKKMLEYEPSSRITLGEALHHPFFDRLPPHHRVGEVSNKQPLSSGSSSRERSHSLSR
SmB, sequence (chain, as listed by the source): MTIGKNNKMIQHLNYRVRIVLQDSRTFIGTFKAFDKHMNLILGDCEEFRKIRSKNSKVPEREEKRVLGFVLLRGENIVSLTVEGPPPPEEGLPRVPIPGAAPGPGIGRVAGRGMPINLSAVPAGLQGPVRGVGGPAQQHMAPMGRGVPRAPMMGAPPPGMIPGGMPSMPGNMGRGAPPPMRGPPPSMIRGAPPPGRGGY
dsx, sequence (chain, as listed by the source): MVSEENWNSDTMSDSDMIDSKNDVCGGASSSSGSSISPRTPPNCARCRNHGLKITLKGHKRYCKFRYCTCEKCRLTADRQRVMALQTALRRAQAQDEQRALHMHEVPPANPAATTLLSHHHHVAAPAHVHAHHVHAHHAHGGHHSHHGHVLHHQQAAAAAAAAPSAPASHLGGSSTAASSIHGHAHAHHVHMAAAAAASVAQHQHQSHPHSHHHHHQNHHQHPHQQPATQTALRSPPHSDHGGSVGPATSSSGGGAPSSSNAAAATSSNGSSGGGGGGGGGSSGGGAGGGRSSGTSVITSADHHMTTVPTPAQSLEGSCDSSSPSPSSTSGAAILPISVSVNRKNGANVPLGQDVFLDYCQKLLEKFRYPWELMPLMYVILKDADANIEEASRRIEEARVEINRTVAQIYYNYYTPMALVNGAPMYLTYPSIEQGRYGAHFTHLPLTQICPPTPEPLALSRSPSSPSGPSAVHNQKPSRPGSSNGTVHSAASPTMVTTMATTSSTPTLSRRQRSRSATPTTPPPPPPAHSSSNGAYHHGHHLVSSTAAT
Hsc70-1, sequence (chain, as listed by the source): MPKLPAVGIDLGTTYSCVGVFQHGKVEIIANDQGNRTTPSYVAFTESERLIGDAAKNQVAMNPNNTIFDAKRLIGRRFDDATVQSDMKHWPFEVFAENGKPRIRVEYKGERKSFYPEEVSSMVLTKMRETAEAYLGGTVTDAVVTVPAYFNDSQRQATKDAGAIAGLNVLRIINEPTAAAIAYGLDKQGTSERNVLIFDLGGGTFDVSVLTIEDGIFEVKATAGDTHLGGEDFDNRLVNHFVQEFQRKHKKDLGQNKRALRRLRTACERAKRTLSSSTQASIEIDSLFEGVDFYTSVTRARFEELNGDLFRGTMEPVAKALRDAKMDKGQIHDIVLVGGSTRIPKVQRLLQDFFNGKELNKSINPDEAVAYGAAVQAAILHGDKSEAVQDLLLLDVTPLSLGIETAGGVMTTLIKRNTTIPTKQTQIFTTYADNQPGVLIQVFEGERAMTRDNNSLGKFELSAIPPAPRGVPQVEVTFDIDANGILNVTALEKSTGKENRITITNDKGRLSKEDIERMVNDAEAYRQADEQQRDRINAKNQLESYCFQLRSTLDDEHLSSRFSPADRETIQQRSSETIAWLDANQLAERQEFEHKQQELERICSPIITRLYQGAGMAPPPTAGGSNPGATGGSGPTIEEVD
Gsc, sequence (chain, as listed by the source): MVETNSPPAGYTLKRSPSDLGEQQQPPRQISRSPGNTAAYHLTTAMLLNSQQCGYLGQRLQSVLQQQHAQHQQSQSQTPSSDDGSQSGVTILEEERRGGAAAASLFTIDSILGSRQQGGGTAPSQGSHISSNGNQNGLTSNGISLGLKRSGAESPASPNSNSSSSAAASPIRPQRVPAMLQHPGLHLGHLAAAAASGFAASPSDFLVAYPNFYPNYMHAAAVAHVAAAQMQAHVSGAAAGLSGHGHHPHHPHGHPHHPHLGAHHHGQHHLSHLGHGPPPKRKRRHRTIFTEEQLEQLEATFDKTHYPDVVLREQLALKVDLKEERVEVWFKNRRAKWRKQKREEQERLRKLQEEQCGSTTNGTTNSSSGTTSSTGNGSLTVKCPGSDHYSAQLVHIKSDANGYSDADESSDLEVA
bowl, sequence (chain, as listed by the source): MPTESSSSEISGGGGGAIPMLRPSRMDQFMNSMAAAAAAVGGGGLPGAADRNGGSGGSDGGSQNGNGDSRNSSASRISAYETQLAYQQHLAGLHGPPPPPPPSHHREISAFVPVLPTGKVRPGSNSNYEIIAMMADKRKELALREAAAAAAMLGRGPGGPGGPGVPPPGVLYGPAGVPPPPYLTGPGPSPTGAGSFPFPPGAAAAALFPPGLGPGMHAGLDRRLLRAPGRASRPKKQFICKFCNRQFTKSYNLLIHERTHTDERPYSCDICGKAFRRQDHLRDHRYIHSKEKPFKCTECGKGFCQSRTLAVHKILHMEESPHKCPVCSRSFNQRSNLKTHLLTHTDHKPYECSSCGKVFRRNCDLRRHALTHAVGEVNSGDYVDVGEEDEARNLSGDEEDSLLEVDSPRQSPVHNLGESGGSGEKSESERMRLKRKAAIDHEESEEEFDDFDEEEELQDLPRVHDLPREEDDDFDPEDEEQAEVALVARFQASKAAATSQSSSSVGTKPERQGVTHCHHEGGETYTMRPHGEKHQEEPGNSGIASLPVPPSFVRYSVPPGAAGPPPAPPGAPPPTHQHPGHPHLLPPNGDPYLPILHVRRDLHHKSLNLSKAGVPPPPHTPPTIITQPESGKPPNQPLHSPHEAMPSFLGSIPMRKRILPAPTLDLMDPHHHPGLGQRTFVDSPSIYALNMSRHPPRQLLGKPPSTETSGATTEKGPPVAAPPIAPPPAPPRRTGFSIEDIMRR
Arpc2, sequence (chain, as listed by the source): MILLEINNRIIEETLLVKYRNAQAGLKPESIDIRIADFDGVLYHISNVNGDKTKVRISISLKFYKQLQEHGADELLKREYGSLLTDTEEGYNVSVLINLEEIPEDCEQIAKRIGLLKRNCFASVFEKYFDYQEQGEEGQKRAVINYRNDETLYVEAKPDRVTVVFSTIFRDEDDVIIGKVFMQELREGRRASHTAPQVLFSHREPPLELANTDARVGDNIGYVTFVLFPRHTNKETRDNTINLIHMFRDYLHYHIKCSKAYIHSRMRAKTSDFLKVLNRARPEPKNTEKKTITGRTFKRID
Hsp70Aa, sequence (chain, as listed by the source): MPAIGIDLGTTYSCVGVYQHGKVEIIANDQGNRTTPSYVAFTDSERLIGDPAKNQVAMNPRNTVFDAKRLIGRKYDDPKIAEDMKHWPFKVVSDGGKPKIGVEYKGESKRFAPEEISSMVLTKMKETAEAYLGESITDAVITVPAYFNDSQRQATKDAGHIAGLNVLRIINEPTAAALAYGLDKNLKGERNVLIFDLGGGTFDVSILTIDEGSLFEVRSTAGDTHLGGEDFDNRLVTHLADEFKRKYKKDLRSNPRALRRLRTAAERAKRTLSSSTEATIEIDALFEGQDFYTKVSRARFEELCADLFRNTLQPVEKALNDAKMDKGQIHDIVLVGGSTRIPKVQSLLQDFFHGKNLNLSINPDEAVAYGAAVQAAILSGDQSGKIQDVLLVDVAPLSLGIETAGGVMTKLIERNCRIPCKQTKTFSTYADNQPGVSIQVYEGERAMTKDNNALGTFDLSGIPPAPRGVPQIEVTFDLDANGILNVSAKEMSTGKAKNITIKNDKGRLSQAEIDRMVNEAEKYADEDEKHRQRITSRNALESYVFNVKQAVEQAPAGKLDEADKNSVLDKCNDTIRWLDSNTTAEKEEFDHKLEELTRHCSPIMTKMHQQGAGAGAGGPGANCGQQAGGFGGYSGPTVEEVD
otp, sequence (chain, as listed by the source): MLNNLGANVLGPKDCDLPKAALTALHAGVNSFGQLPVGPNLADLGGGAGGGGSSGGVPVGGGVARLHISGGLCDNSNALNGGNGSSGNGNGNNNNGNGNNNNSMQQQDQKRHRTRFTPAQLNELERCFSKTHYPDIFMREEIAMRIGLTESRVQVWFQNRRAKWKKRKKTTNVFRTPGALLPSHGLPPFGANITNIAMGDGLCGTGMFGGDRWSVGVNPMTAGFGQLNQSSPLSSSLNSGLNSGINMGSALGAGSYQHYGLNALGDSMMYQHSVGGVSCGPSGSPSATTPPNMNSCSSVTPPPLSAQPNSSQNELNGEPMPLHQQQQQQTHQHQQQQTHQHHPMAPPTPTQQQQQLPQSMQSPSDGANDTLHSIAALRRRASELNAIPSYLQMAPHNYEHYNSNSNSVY
Cyp1, sequence (chain, as listed by the source): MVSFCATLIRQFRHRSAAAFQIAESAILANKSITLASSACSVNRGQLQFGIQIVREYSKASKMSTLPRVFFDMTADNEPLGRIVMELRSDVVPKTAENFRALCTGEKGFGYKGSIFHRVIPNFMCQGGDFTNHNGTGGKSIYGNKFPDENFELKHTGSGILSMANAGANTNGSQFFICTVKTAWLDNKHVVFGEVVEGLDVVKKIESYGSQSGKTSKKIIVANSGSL

Regarding RpL23, the MAPPIT interaction score with CG15545 was 0.083.
For the substance dsx, the figures for the MAPPIT interaction score in the experiment with CG17377, with CG32817 and in the experiment on Mst87F were 2.14, 2.31 and 4.59 (active), respectively.
For Hsc70-1, the MAPPIT interaction score in the experiment with CG31406 (MAPPIT configuration: N-C) is 1.43; in the experiment with CG31406 (MAPPIT configuration: N-N) it was -0.111; with Hakai it was 0.323; in the experiment with Lkb1 it was -0.0906; in the experiment on RnrS, 1; with bai it was -0.235. For the same substance, the MAPPIT interaction score is -0.169 in the experiment with mRpS24 and 1.56 in the experiment on scf.
Regarding Abd-B, the MAPPIT interaction score in the experiment on CG5111 is 1.34.
Consider Vps60, for which, in the experiment on CG14985, the MAPPIT interaction score was 0.0854.
As for e(y)3, the MAPPIT interaction score in the experiment on CG3517 was 3.82 (active).
Turning to Fmr1, in the experiment on CG1607, the MAPPIT interaction score was 0.0271.
For prd, the MAPPIT interaction score in the experiment on CG12567 was 2.65; in the experiment on mRpL47, 0.0739.
Regarding Acam, the MAPPIT interaction score in the experiment with CG1640 was 0.679; in the experiment with Pex5, 0.715.
In the case of Arpc2, the MAPPIT interaction score in the experiment on Arpc3A (MAPPIT configuration: N-C) is 2.37; with Arpc3A (MAPPIT configuration: N-N), 0.165.
Turning to bowl, the MAPPIT interaction score in the experiment with CG2120 is 0.273; with Odj, -0.226; in the experiment with caup, -0.0689.
As to pnr, the MAPPIT interaction score with CG4619 was 3.3 (active).
On to gsb-n, for which, in the experiment with CG3703, the MAPPIT interaction score was 0.258.
In the case of Poxm, the MAPPIT interaction score was 1.84 in the experiment with CG46385 and 0.0698 with CG7011.
For the substance zen, in the experiment with CG14044, the MAPPIT interaction score is 1.38.
As to SmD1, in the experiment with CG4116, the MAPPIT interaction score was -0.319.
Consider lark, for which the MAPPIT interaction score with CG8997 is 1.37.
Consider bsh, for which the MAPPIT interaction score with C15 was 0.102.
Gsc: the MAPPIT interaction score is 3.16 (active) with CG31740, 1.43 in the experiment on CG4250 and -0.637 in the experiment with lms.
Regarding otp, the MAPPIT interaction score with CG8173 was -0.108; with Vsx2, -0.232.
With cher, the MAPPIT interaction score in the experiment on CG44250 was 0.155; with lwr (pair source set: DPIM) it was -0.358.
For the substance Rbp6, in the experiment on Atg1, the MAPPIT interaction score is 0.221.
In the case of RpL39, the MAPPIT interaction score in the experiment with D is -0.321.
Turning to Hsp70Aa, the results for the MAPPIT interaction score in the experiment on CG9986 and with HP1e were 0.269 and 0.126, respectively.
For the substance Cdk5, the MAPPIT interaction score with pan was -0.4.
Consider Srx, for which the MAPPIT interaction score in the experiment on Prx2 is -0.16.
On to Gmppb, for which the MAPPIT interaction score with Gmppa was 1.26.
For the substance CkIIbeta, the MAPPIT interaction score with CkIIalpha is 3.04 (active).
In the case of Non1, the MAPPIT interaction score in the experiment with su(Hw) is 0.589.
In the case of Doa, the MAPPIT interaction score was 1.07 in the experiment with Doa, 1.25 in the experiment with Smg6, -1.75 with Srp54 and -1.12 in the experiment on lwr (pair source set: Finley_Y2H).
In the case of RfC4, the MAPPIT interaction score with RfC3 (MAPPIT configuration: N-C) was 3.58; in the experiment with RfC3 (MAPPIT configuration: N-N), 6.38 (active).
In the case of Cyp1, the values for the MAPPIT interaction score with Eno and in the experiment with MESK2 were 0.063 and 0.0293, respectively.
For the substance Pgi, in the experiment on Src64B, the MAPPIT interaction score was -0.233.
With Jon99Cii, in the experiment on Sec24CD, the MAPPIT interaction score is -0.28.
Regarding Dfd, the MAPPIT interaction score in the experiment on PGAP5 was 0.749.
Regarding DnaJ-1, the results for the MAPPIT interaction score with Mlf (MAPPIT configuration: N-C) and with Mlf (MAPPIT configuration: N-N) were 1.44 and 0.787, respectively.
With Hsp83, the MAPPIT interaction score with chn is 0.266.
On to Arf1, for which the results for the MAPPIT interaction score in the experiment with CG9536, in the experiment with Ktl and with Tina-1 were 0.397, 2.35 and 0.274, respectively.
Turning to Pen, the MAPPIT interaction score in the experiment on Nup50 (MAPPIT configuration: N-C) was 0.849; with Nup50 (MAPPIT configuration: N-N) it was 0.121.
For the substance Src42A, in the experiment with Nost, the MAPPIT interaction score is 1.25.
RpL4: in the experiment on CG9775, the MAPPIT interaction score is -0.331.
Regarding Hrb98DE, the MAPPIT interaction score is -0.403 in the experiment on Nup93-1 and -0.399 with apt.
Consider mnb, for which the MAPPIT interaction score in the experiment with Reph was 1.38.
For the substance Gyc89Da, in the experiment on CG9132, the MAPPIT interaction score is 0.702.
SmB: the MAPPIT interaction score in the experiment with PAN3 was -0.24; with l(3)05822, 0.0651; in the experiment on mad2, -0.029.

For the origin of these results see the supplement of paper PMC10105736.
